# In the library only some 19% were active in any assay of this set; here they are far more common.
# ELG1 repair inh: inhibitors of ELG1-dependent DNA repair in HEK293T cells; AID 504467; hit rate 2.3% among 330,000; HEK293T ELG1-luciferase reporter, luminescence, 16 h; DNA damage induced by 5-fluorouridine; Potency, µM (titrated, usually from 46.1 µM), for the others: top-dose activity change, negative = inhibition, usual class: inhibitors; also: potency is read from the fitted curve at half-maximal effect; nearly all actives have a fitted effect of over 55% in size
#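 DMSO vehicle served as the neutral condition. Each well held 2,000 cells given 5-fluorouridine plus compound; after 16 hr at 37 °C/5% CO2, ONE-Glo was added and luciferase measured 30 min later.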
# TDP1 block: blocks human tyrosyl-DNA phosphodiesterase 1; Q9NUW8; hit rate 0.28% among 350,000; AID 485290; Potency, µM (top dose mostly 130 µM), for inactives: at the highest dose activity change, negative = inhibition, usual class: inhibitors; recombinant TDP1, AlphaScreen DNA substrate cleavage; also: potency is read from the fitted curve at half-maximal effect; nearly all actives have a fitted effect of over 40% in size
# Target sequence (Q9NUW8 whole entry, looked up): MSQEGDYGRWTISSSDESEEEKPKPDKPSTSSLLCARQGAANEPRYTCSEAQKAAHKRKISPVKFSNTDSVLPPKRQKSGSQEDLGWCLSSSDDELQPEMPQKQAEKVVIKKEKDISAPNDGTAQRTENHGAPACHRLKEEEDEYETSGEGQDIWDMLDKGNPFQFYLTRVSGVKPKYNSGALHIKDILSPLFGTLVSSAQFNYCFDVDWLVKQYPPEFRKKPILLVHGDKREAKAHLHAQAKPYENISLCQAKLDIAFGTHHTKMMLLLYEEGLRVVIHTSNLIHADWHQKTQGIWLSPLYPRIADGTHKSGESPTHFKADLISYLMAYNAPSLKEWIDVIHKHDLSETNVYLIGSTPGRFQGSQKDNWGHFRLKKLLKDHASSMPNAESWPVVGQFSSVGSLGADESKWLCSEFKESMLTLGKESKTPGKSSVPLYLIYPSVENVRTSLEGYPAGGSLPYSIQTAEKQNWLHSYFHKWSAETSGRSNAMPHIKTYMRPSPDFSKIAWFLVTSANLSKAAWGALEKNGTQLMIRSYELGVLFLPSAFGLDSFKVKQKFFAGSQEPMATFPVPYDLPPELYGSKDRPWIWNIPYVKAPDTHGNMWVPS
#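 Here, a 5' biotin and 3' phosphotyrosine-FITC DNA oligonucleotide reports Tdp1 activity: intact substrate bridges AlphaScreen beads, while cleavage leaves a 3' phosphate and drops signal. All incubations at room temperature.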
# DT40 TDP1 CPT: growth inhibition of DT40 Tdp1-/-;hTDP1 cells with camptothecin (screen for TDP1 inhibitors); hit rate 12% among 420,000; AID 686979; chicken DT40 Tdp1-/-;hTDP1 cells + 20 nM CPT, ATP luminescence, 48 h; Potency, µM (series often up to 46.2 µM), for the others: top-dose activity change, negative = growth inhibition, usual class: inhibitors; also: potency is read from the fitted curve at half-maximal effect; nearly all actives have a fitted effect of over 55% in size
#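 Cell growth measured by CellTiter-Glo luminescence after a minimum 48 h, 37 C compound exposure with 20 nM CPT in Tdp1-knockout DT40 cells stably expressing hTDP1, seeded 400/well; qHTS titration format.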
# Giardia killer: kills Giardia lamblia; Giardia lamblia trophozoite viability; activity change, % at 7.66 µM, hits read low; hit rate 0.15% among 340,000; AID 540267; in the data active = activity change below about -80%; inconclusive = between about -30% and that limit;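 also: parasites exposed to compound for two days anaerobically before the ATP read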
#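 Killing of trophozoites was scored by loss of ATP luminescence after a 48 hrs anaerobic exposure to compounds at 37 deg C, using 100 cells per well.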
# IL-1B inflam inh: inhibitors of inflammasome signaling (IL-1 beta secretion); THP-1 LPS/ATP IL-1B secretion, AlphaLISA, 16 h; hits give low values; activity change, % at 57.5 µM; hit rate 4.7% among 360,000; AID 743279; in the data active = activity change below about -50%; inconclusive = mostly about -30% to -49%
#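 Secreted IL-1B measured by AlphaLISA bead assay after 16 h compound exposure of THP-1 cells; compounds (final up to 57.5 uM) added 1 h before LPS (250 ng/mL) and ATP (1.25 mM) stimulation; lower signal means less secretion.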
# DT40 TDP1 no CPT: qHTS for Inhibitors of human tyrosyl-DNA phosphodiesterase 1 (TDP1): qHTS in cells in absence of CPT. DT40 Tdp1-/- hTDP1 cells, no CPT, ATP luminescence, 48 h. Potency, µM (titrated, usually from 46.2 µM), for the others: at the highest dose activity change, negative = growth inhibition, usual class: inhibitors. hit rate 15% among 420,000. AID 686978, 2013; also: potency is read from the fitted curve at half-maximal effect; nearly all actives have a fitted effect of over 55% in size
#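 Seeded 400 DT40-hTDP1 cells/well (vehicle DMSO, no 20 nM CPT); pinned compounds; ≥48 hr at 37 °C; CellTiter-Glo luminescence as viability measure.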
# Active calls of the source: *; ? = inconclusive; nt = no result shown; [ ] = remark or other dose. Unless noted, calls follow the shape of the dose curve; as a rule, active = well fitted curve in the direction sought with a large enough effect; inconclusive = small, poorly fitted or top-dose-only effect, or another doubt; inactive = no such curve, though single readings can be large; an effect the other way counts as inactive or inconclusive. % is scaled to controls: 0 for no effect and ±100 for the full control effect.
SMILES,ELG1 repair inh,TDP1 block,DT40 TDP1 CPT,Giardia killer,IL-1B inflam inh,DT40 TDP1 no CPT
CN(c1ccccc1)c1nc(C#N)nc(N2CCOCC2)n1,nt,1%,13µM*,4,nt,10µM*
Cn1cnnc1Sc1cc(N2CCN(S(=O)(=O)c3ccc(Cl)c(Cl)c3)CC2)ccc1[N+](=O)[O-],3%,0%,?,19,0,15µM*
O=C1c2ccccc2-c2nnc(-c3ccccc3)cc21,?,4%,3.7µM*,?,31,5.2µM*
COc1ccc(C(=O)N2CCN(c3ccc(N4CCOCC4)nn3)CC2)cc1OC,3%,-1%,3%,13,8,9%
Nc1ccc(N=Nc2ccccc2)c2ccccc12,15%,11%,32%,-11,25,3%
CCOC(=O)c1ccc(N2C(=O)CC(C)(CC)CC2=O)cc1,-2%,-1%,-5%,-12,60,-8%
CCCCOc1ccc(C(=O)NCC(c2ccc(Cl)cc2)N2CCOCC2)cc1 (centres undefined),nt,-2%,15µM*,nt,nt,21µM*
O=C1NN(c2ccccc2)C(=O)/C1=C/c1ccc(-c2ccc(Cl)c(C(=O)O)c2)o1,11%,16µM*,2%,-29,47,-1%
C[C@@]12CCC3[C@@](CCC4[C@@]3(C)CCC[C@@]4(C)C(=O)NC3CCCCC3)(CC1=O)C2 (some centres undefined),-1%,0%,18µM*,-7,12,23µM*
Cc1ccc(-n2nnc(-c3nc(-c4cccs4)no3)c2N)cc1C,nt,3%,-20%,nt,nt,-25%
Cc1cc(C(=O)CN2C(=O)NC(C)(c3ccc(F)c(F)c3)C2=O)c(C)n1C1CC1 (centres undefined),nt,nt,7.3µM*,nt,28,5.8µM*
Nc1ncc(S(=O)(=O)N2CCN(c3ccccc3)CC2)cn1,nt,-4%,-26%,nt,nt,-14%
CCCCc1c(-c2ccccc2Br)ncn1CCc1ccccc1OC,nt,nt,15µM*,nt,-79*,21µM*
O=C(CN1CCN(S(=O)(=O)c2ccc(Cl)cc2)CC1)Nc1ccc2c(c1)OCCO2,-4%,4%,?,7,-5,15µM*
COc1ccc(Nc2ncnc3ccc(Br)cc23)cc1OC,?,nt,18µM*,-3,-14,?
CCOC(CNC(=O)c1ccc(N2CCc3ccccc32)c([N+](=O)[O-])c1)OCC,-5%,12%,21µM*,18,-19,18µM*
CN(C)S(=O)(=O)c1cccc(NC(=O)CCc2nc3sc4c(c3c(=O)[nH]2)CCCC4)c1,11µM*,1%,16µM*,30,-12,?
CCOc1ccc(CNC(=O)CCCn2c(=O)c3cccn3c3cccnc32)cc1,nt,0%,?,nt,nt,?
CCOC(=O)c1ccc(NC(=O)CNC(=O)c2ccccc2)cc1,3%,7%,8%,14,-7,4%
O=C(/C=C/c1ccc(F)cc1)Nc1cccc(S(=O)(=O)N2CCOCC2)c1,?,0%,?,12,-58*,?
Cc1ccc(/C=N/NC(=O)c2ccccc2OCc2cccc(Br)c2)o1,?,5%,6.5µM*,2,-99*,7.3µM*
COC(=O)Cc1ccc(NC(=S)NCc2cccc(OC)c2)cc1,1%,3%,-1%,13,5,?
CCN(CC)c1ccc(/C=N/NC(=O)c2nnn(-c3nonc3N)c2C(C)C)c(O)c1,26%,5%,5.8µM*,11,80,3.3µM*
Nc1[nH]c(C(=O)c2ccccc2)c(-c2ccc(Cl)cc2)c1C(=O)NCc1ccccc1,nt,nt,-7%,nt,12,-16%
C[C@H]1CN=C(Nc2ccccc2)N1CC1CCCCC1,-16%,nt,?,-5,-4,?
SMILES,ELG1 repair inh,TDP1 block,DT40 TDP1 CPT,Giardia killer,IL-1B inflam inh,DT40 TDP1 no CPT
Nc1ncc(S(=O)(=O)NCc2ccccc2F)cn1,nt,1%,-3%,nt,nt,1%
O=C1C(Cc2ccccc2)Nc2ncnc(N3CCN(c4ccccc4)CC3)c2N1Cc1ccccc1 (centres undefined),2%,nt,?,7,-59*,18µM*
c1ccc(-c2cc3nc(NCc4cccs4)ccn3n2)cc1,nt,nt,-105%,nt,15,?
CSCCC(NC(=O)c1ccccc1Br)C(=O)N1CCCCCCC1 (centres undefined),13%,0%,-12%,4,-3,-19%
CNC(=O)c1cccc(NC(=O)C(C)c2ccc3cc(OC)ccc3c2)c1 (centres undefined),0%,nt,?,17,73,?
COc1ccc(S(=O)(=O)Cc2ccc(C(=O)N3CCN(c4cccc(C)c4)C(C)C3)o2)cc1 (centres undefined),13µM*,8%,5.2µM*,-5,11,5.2µM*
Nc1ncnc(Sc2ccc(Cl)cc2)c1[N+](=O)[O-],?,2%,4.6µM*,0,?,5.8µM*
CCCCC#Cc1cncc(C(=O)N/N=C/c2cccc(OC)c2)c1,?,8%,-18%,24,1,-21%
O=S(=O)(NC1CCCCCC1)c1cccc(Cl)c1,-1%,-6%,?,21,?,?
CC(C)(O)C#Cc1ccc(C(=O)NCCN2Cc3ccccc3OC(c3ccccc3F)C2)o1 (centres undefined),nt,nt,10%[9.04 µM],nt,nt,-28%
CCn1c2ccccc2c2cnc(N=CN(C)C)c(C#N)c21,?,0%,?,-13,-9,15µM*
CCN(CC)CCOc1ccccc1C(C)=O,1%,-8%,9%,11,-28,-2%
CCCCCn1c(CN2CCN(c3ccc(OC)cc3)CC2)nc2c1c(=O)[nH]c(=O)n2C,nt,14%,?,nt,nt,23µM*
COc1ccc(N=C2C(=Nc3ccc(OC)cc3)N(c3ccc(OC)cc3)C(=S)N2c2ccccc2)cc1,?,11%,21µM*,-9,-20,18µM*
COc1cc(C(=O)NCCN2C(=O)S/C(=C\c3ccc(F)cc3)C2=O)ccc1OCC(=O)N1CCOCC1,7%,1%,16µM*,8,-1,15µM*
CCOC(=O)c1c(C)[nH]c(C)c1S(=O)(=O)N1CCC(C(=O)NCc2ccc(N(C)C)cc2)CC1,nt,-3%,-12%,nt,nt,-19%
COC(=O)C1=CN(c2cccc(OCc3ccccc3)c2)C(N)=C(C#N)C1c1ccccc1 (centres undefined),nt,nt,?,nt,8,?
OCCN(CCO)c1ccc(C(c2ccc(Cl)cc2)c2ccc(N(CCO)CCO)cc2Cl)c(Cl)c1,0%,-2%,?,2,?,?

# Compound activity from PubChem.
